BAZ2B inh: inhibitors of human BAZ2B bromodomain; AID 504333; 4.4% of 360,000 active; Potency, µM (top dose mostly 114 µM), actives largely listed as inhibitors; AlphaScreen BAZ2B-H3K14Ac peptide displacement; Q9UIF8; further: nearly all actives have a fitted effect of over 60% in size
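AlphaScreen displacement: compounds (up to 110uM) incubated 30 min at room temperature with a preformed 50 nM BAZ2B/50 nM biotinylated H3K14Ac peptide complex in PBS pH 7.4 with Tween-20. Donor and acceptor beads at 10 ug/mL final added, 20 min light-protected before reading.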
L3MBTL1 block: inhibitors of human L3MBTL1; Q9Y468; AlphaScreen L3MBTL1–H3K9me1 peptide binding; Potency, µM (highest dose often 57.1 µM), usual class: inhibitors; 0.66% of 230,000 active; AID 485360; further: nearly all actives have a fitted effect of over 60% in size
Target sequence (Q9Y468 whole entry, looked up): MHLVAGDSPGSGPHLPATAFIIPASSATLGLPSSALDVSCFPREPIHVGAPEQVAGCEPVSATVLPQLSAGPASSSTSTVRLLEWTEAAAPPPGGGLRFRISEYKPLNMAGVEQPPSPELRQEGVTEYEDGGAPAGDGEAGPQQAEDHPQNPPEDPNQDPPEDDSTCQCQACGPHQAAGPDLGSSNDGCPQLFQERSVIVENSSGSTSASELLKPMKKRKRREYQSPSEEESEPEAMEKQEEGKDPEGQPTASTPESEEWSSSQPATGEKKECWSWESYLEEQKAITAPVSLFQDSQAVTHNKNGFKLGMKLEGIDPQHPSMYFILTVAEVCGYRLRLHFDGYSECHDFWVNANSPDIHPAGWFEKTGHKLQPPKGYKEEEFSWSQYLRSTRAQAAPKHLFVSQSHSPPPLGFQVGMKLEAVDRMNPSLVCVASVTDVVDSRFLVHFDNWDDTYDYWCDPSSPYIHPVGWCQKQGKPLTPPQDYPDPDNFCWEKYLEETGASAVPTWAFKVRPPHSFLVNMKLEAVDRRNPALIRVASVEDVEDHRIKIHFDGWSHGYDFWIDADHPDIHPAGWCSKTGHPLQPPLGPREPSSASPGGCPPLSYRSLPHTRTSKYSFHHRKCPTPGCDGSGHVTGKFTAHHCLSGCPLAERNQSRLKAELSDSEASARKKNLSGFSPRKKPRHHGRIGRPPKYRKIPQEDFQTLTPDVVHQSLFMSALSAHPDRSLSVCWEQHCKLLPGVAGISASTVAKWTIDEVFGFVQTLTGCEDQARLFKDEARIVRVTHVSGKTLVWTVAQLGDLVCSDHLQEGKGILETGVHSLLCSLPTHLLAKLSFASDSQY
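First, the protein-peptide complex forms for 30 min at room temperature (L3MBTL1 50 nM, biotinylated H3K9me1 peptide 75 nM). Next, compounds are pin-transferred and incubated 30 min. Finally, AlphaScreen beads are added and read after 30 min.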
HP1b binding inh: inhibitors of HP1-beta chromodomain binding to methylated histone tails. P83916. Potency, µM (series often up to 114 µM), usual class: inhibitors. 0.56% of 390,000 active. AlphaScreen HP1-beta / biotin-H3K9me3 peptide binding; further: nearly all actives have a fitted effect of over 70% in size
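Compound inhibition of the preformed complex between 50 nM HP1-beta and 50 nM biotinylated H3K9me3 peptide was read by AlphaScreen. Buffer was PBS pH 7.4 with 0.01% Tween-20. Incubations ran 30 min at room temperature, with 10 ug/mL donor/acceptor beads.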
G9a inh: G9a (human) methyltransferase inhibition; Q96KQ7; AID 504332; 8.8% of 350,000 active; Potency, µM (titrated, usually from 102 µM), usual class: inhibitors; G9a H3K9 monomethylation, AlphaScreen, 2 h; further: nearly all actives have a fitted effect of over 75% in size
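Chemiluminescent proximity detection of H3K9 monomethylation, read after 10 min bead incubation in the dark. Reaction: 20 nM G9a, 500 nM biotin-H3K9 peptide, 20 uM SAM cofactor, 2 h, room temperature, following 15 min enzyme-compound preincubation.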
Sfp PPTase inh: inhibitors of Bacillus subtilis Sfp phosphopantetheinyl transferase. Q9F4F7. Biochemical Sfp PPTase activity, qHTS. Potency, µM, hits mostly inhibitors. 3.5% of 310,000 active;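 further: the enzyme is Sfp with the accession as filed and its product quenches rhodamine fluorescence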
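With Hepes-Na pH 7.6 buffer containing 10 mM MgCl2, Sfp (15 nM) modified BHQ-2-YbbR (12.5 uM) using rhodamine-CoA (5 uM). Two reads 30 minutes apart at 525/598 nm yielded each well's rate.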
JMJD2A Tudor: blocks the human JMJD2A Tudor domain; O75164; AlphaScreen JMJD2A-Tudor / H3K4me3 peptide binding; Potency, µM (titrated, usually from 114 µM), hits mostly inhibitors; 4.4% of 390,000 active; AID 504339; further: nearly all actives have a fitted effect of over 50% in size
A number is an active result; – = inactive; ? = inconclusive; · = not tested or not shown; [ ] = dose if it differs, or a comment. Most compounds without a hit are left out; they make up all but 12% or so of the library. The call rests on the fitted dose curve; in most records, active means well fitted curve in the direction sought with a large enough effect; inconclusive means small, poorly fitted or top-dose-only effect, or another doubt; inactive means no such curve, though single readings can be large; an effect the other way counts as inactive or inconclusive.

SMILES	BAZ2B inh	L3MBTL1 block	HP1b binding inh	G9a inh	Sfp PPTase inh	JMJD2A Tudor
Cc1csc(NC(=O)c2ccc(C)c([N+](=O)[O-])c2)n1	?	–	–	10µM	?	–
Cc1nn(C(=O)COc2ccccc2Br)c(C)c1Sc1ccccc1	–	·	–	–	·	–
O=C(c1cc2c(s1)CCCC2)N1CCN(C(=O)C2CCCO2)CC1 (stereo unspecified)	–	–	–	16µM	–	–
Cc1c(CC(=O)NCCc2ccccc2F)c(=O)oc2c(C)c3occ(C(C)(C)C)c3cc12	–	·	–	–	·	–
CN=C1NN=C(c2cc(C)n(-c3c(C)n(C)n(-c4ccccc4)c3=O)c2C)CS1	–	–	–	?	50µM	–
Cc1ccccc1C(=O)Nc1cccc(NC(=O)c2ncn[nH]2)c1	?	?	–	–	–	–
Cc1cc(NC(=O)Cn2cc([N+](=O)[O-])cn2)no1	–	–	–	50µM	–	–
O=c1[nH]c(Cc2ccccn2)nc2scc(-c3ccc(Cl)cc3)c12	–	–	–	40µM	–	–
CCc1ccc(N2Cc3ccccc3C2)cc1	?	·	–	10µM	?	–
CCc1nnc(SCC(=O)N(C)c2ccccc2)c2cc3sccc3n12	–	·	–	–	·	–
O=C(COc1ccc([N+](=O)[O-])cc1)Nc1cccnc1	–	–	–	?	–	–
Cc1nc2c(c(C)c1CCC(=O)NCc1ccccc1)c(=O)n(C)c(=O)n2C	–	·	–	–	·	–
CCN(CC)CCCNC(=S)N(Cc1ccco1)Cc1cc2cc3c(cc2[nH]c1=O)OCCO3	–	–	·	–	79µM	·
CCn1c(=O)c2sccc2n2c(CCC(=O)Nc3ccc(OC)cc3OC)nnc12	–	·	–	–	·	–
COc1ccccc1CN1CC(C(=O)N(C)Cc2ccc(C)o2)CCC1=O (stereo unspecified)	–	·	–	35.5µM	44.7µM	–
CN(Cc1ccccc1)C(=O)C1CCN(S(=O)(=O)c2cccc3nsnc23)CC1	–	·	–	–	–	14µM
CCOC(=O)/C=C/C(=O)N1CCN(C(=O)/C=C/C(=O)OCC)CC1	–	·	–	56µM	–	–
CC1=C(C(=O)Nc2ccc([N+](=O)[O-])cc2)C(c2cccc(C(F)(F)F)c2)NC(=S)N1c1ccccc1 (stereo unspecified)	–	·	–	–	–	?
O=C(NNc1cccc(Cl)n1)Nc1ccccc1	?	–	–	·	–	–
CCCCOc1ccc(N=Nc2ccc(N)nc2N)cn1	–	·	?	–[0.501 µM]	–	35µM
CC1=C(C(=O)Nc2ccc(C)cc2C)C(C(C)C)n2nc(SCc3ccccc3Cl)nc2N1 (stereo unspecified)	–	·	–	–	·	–
CC(=O)CC(=O)Nc1ccc(C(N)=O)cc1	–	–	–	25µM	–	–
COc1cc(C#Cc2c(-c3cncn3C)n(C)c3ccc(-c4ccc(CN5CCOCC5)cc4)cc23)cc(OC)c1	·	?	–	·	·	8.9µM
CCC(C(=O)Nc1cc(-c2cn3cccnc3n2)ccc1C)c1ccccc1 (stereo unspecified)	–	·	–	–	·	22.4µM
Cn1ccnc1SCc1ccc(Cl)cc1Cl	–	·	–	8.9µM	–	?
SMILES	BAZ2B inh	L3MBTL1 block	HP1b binding inh	G9a inh	Sfp PPTase inh	JMJD2A Tudor
Cc1cccc(OCc2nc(CC(=O)Nc3ccc(Cl)cc3)cs2)c1	–	·	–	–	·	–
COc1cc2cc(CNc3ccc(C)cc3)c(=O)n(CC(=O)Nc3ccc(F)cc3F)c2cc1OC	–	·	–	?	·	–
CCOC(=O)c1ccccc1NC(=O)N1CCN(Cc2cc(=O)n3nc(-c4ccccc4)sc3n2)CC1	–	·	–	–	·	–
Nc1nc2c(ncn2[C@@H]2O[C@H](CO)[C@@H](O)[C@H]2O)c(=O)[nH]1	·	·	·	·	–	·
CN1CCN(CC(=O)N2CCn3c4c(c5cc(C6CCCCC6)ccc53)CCCC42)CC1 (stereo unspecified)	35µM	·	?	?	?	40µM
CCOc1ccc(CN(CCC#N)C(=S)NC(=O)c2ccccc2)cc1	–	–	–	1.4µM	–	–
COc1ccc2c(c1)CC(C(=O)NCCc1ccc(S(N)(=O)=O)cc1)CO2 (stereo unspecified)	–	·	–	–	·	–
O=C(CSc1nc2ccccc2c(=O)n1-c1ccccc1)N1CCC1	–	–	–	–	–	–
O=C(NCCS(=O)(=O)N1CCN(c2ccc(F)cc2)CC1)c1cccc(C(F)(F)F)c1	–	·	–	–	·	–
COc1ccc(-c2oc(=O)c3cc(OC)c(OC)cc3c2C#CC2(O)CCCCC2)cc1	·	–	–	·	·	–
Nc1nc(-c2cccs2)cs1	–	–	–	79.4µM	–	–
CCN1CCN(c2nc3ccccc3n3cnnc23)CC1	–	·	–	?	–	–
CC(C)(C)c1ccc(C(=O)NC(=S)NCc2cccnc2)cc1	–	–	–	?	–	?
CC(C)CCCC(C)CCCC(C)CCCC(C)C(=O)O (stereo unspecified)	·	·	·	·	–	·
COc1ccccc1OC1=NS(=O)(=O)c2ccccc21	?	–	–	45µM	–	–[11.4 µM]
O=C1[C@H]2C(c3ccccc3)=NN(c3ccccc3)[C@H]2C(=O)N1c1ccccc1	–	·	–	–	–	–
COc1ccc(Cl)cc1Nc1nc(N)c2ccccc2n1	–	–	–	79µM	–	–
O=C1CSC(c2cn(-c3ccccc3)nc2-c2ccccc2)N1Cc1ccco1 (stereo unspecified)	?	?	–	11µM	–	?
CCOc1ccc(NC(=O)c2cnc3sc(N4CCOCC4)nn3c2=O)cc1	–	·	–	–	·	–
CCC(=O)Oc1ccc2c(c1)O/C(=C\c1ccco1)C2=O	?	–	?	50.1µM	–	–
COc1ccc(Br)cc1S(=O)(=O)NNC(=O)c1c(C)nc2ccccn12	–	–	–	79.4µM	–	–[11.4 µM]
COC(=O)CSc1nc2cc3c(cc2cc1C)OCO3	–	–	–	?	–	–
O=C(Cc1ccc(Cl)cc1)Nc1ccc2nn(-c3ccccc3)nc2c1	–	·	–	–	·	–
CN1CCN(C(=S)Nc2ccc(Cl)cc2)CC1	–	–[11.4 µM]	–	–	–	–
CCOC(=O)CN1CC23C=CC(O2)C(C(=O)Nc2ccc(OC)cc2OC)C3C1=O (stereo unspecified)	–	–	–	50.1µM	–	–
COC(=O)c1ccccc1NC(=O)CSc1nnc2cc(C)c3cc(C)cc(C)c3n12	–	·	–	–	·	–
COC(=O)c1sccc1S(=O)(=O)N1CCN(c2ccc(C(C)=O)cc2)CC1	–	·	–	–	·	–
O=C(O)CN1C(=O)C2C3CC(C2C1=O)C1C(c2ccccc2)c2sc(=O)[nH]c2SC31 (stereo unspecified)	–	?	–	–	–	–

Screens deposited in PubChem BioAssay by National Center for Advancing Translational Sciences (NCATS).
